# Test results published in PubChem BioAssay (NCI).
# Compounds without any hit were thinned out: in the full panel of roughly 83,000, 20% have a hit.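 Values shown are percent growth following 48 h exposure of cells in 96-well plates to a single concentration of compound; below 10 was considered active.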 Unmarked numbers belong to inactive results. Active and inactive are the calls of the source.
# Tested on: 786-0 renal
# Experiment: NCI-60 one-dose screen, 48 h (100 = growth as untreated, 0 = no growth, -100 = all killed)
# Details: 10 µM
row,Structure (SMILES),growth
1,COc1cc(-c2cc(/C=C3\C(=O)Nc4cc(Cl)ccc43)[nH]n2)cc(OC)c1OC,93.7%
2,CCCCCCc1cc(N=Nc2ccc(S(=O)(=O)Nc3cc(C)nc(C)n3)cc2)c(O)cc1O,102%
3,N#CC1=C(Nc2ccccc2Cl)SC(c2ccccc2O)NC1=O (stereo not drawn),114%
4,COc1cc(-c2nc(Nc3nc4ccccc4s3)[nH]c(=O)c2C#N)cc(OC)c1O,101%
5,CCCCCCCCCCCCCCCCCCOCC(COCCOCC[N+]1(CCCCCC(=O)[O-])CCCC1)Oc1ncccn1 (stereo not drawn),52.8%
6,COc1ccc(C2=NN(C(=O)c3ccc(S(C)(=O)=O)cc3)C(c3ccc(OC)c(OC)c3)C2)c(OC)c1 (stereo not drawn),99.8%
7,COc1ccccc1CNCCCN1C(=O)c2ccc3c4c(ccc(c24)C1=O)C(=O)N(CCCN)C3=O,4.32% (active)
8,Nc1nc(N)c(NC(=O)CNc2ccc(C(=O)O)cc2)c(N)n1,107%
9,c1ccc(CP(Cc2ccccc2)c2ccccc2)cc1,93.5%
10,COC(=O)C1(C)Cc2cc(OC(C)=O)c(OC(C)=O)cc2N1 (stereo not drawn),103%
11,CC(=O)OCc1cc(-c2nc3ccccc3[nH]c2=O)nn1-c1ccc(Cl)cc1,96.4%
12,CC(=O)c1nc2ccccc2n1CCN1CCN(C)CC1,78.6%
13,COc1ccc(-c2nn(-c3cccc(NC(=O)Nc4ccc(Cl)c(C(F)(F)F)c4)c3)cc2-c2ccncc2)cc1Cl,19%
14,COc1cc(C(=O)/C=C/c2cc(-c3cc(OC)c(OC)c(OC)c3)n[nH]2)cc(OC)c1OC,-71.7% (active)
15,Cc1cccc(NC2=C(C#N)C(=O)NC3(CCCC3)S2)c1,103%
16,O=C1/C(=C\c2ccc(F)cc2)CN(C(=O)c2ccccc2)C/C1=C\c1ccc(F)cc1,33.6%
17,COc1cc(-c2cc(/C=C3\C(=O)Nc4ccccc43)[nH]n2)cc(OC)c1OC,84.2%
18,COc1cc(/C=C\c2cc(OC)c(OC)c(OC)c2)cc(NS(=O)(=O)c2ccc(Cl)cc2)c1OC,39.3%
19,S=C1SCC(c2ccccc2)S1 (stereo not drawn),109%
20,CCN(CC)Cc1cc(Nc2ccnc3cc(Cl)ccc23)ccc1OC,97.4%

row,Structure (SMILES),growth
1,COC(=O)C(C(C[N+](=O)[O-])c1ccccc1)=P(c1ccccc1)(c1ccccc1)c1ccccc1 (stereo not drawn),96.1%
2,O=S(=O)(NCCCNc1nccc(-c2c(-c3ccc(F)cc3)nc3sccn23)n1)c1ccc2ccccc2c1,55.5%
3,CC(=O)N1N=C(c2ccc(Cl)cc2)CC1c1sc(Cl)nc1Cl (stereo not drawn),84.7%
4,O=c1[nH]c2ccc(Cl)cc2c2ccccc12,49.5%
5,COc1ccc(NC2=NC(C)(CO)CS2)cc1 (stereo not drawn),105%
6,N#Cc1ncc(Br)c(NC2CCCCCC2)n1,104%
7,O=C(Nc1cccc(-n2cc(-c3ccncc3)c(-c3cc(O)cc(Cl)c3)n2)c1)Nc1ccc(Cl)c(C(F)(F)F)c1,-29.8% (active)
8,Nc1ncn(C2OC(CO)C(O)C2O)c(=O)n1 (stereo not drawn),12.2%
9,O=C(Nc1nc(-c2ccccc2Cl)cs1)c1cc(-c2ccc(Cl)cc2)nc2ccc(Cl)cc12,23.5%
10,Nc1c(C(=O)Nc2cccc(F)c2)sc2nc3c(cc12)C(=O)CCC3,51.6%
11,COc1ccc(-c2cc(/C=C3\C(=O)Nc4ccc(Cl)cc43)[nH]n2)cc1OC,102%
12,O=C1CC[C@@H]2CCCC[C@@H]2C1,103%
13,COc1ccc2c(c1)O/C(=C\c1ccc([N+](=O)[O-])s1)C2=O,69%
14,Nc1nc(N)c2c(ccc3nccc32)[nH]1,35.8%
15,Nc1cc2c(cc1Cl)-c1ccc([N+](=O)[O-])cc1/C2=N\O,90.8%
16,COc1cc(-c2cc(/C=C/C(=O)c3ccc4c(c3)OCO4)[nH]n2)cc(OC)c1OC,40.6%
17,COc1ccc(Cl)cc1C(=O)Nc1nc2ccc(Cl)cc2s1,75.8%
18,Cc1cc2c(C)c3cc(C)c(N)cc3nc2cc1N,28%
19,O=c1oc2cc(OS(=O)(=O)c3ccccc3)ccc2c2c1CCCCC2,68.8%

# Tested on: COLO 205 colon
# Experiment: as above
# Details: 10 µM
row,Structure (SMILES),growth
1,COc1cc(-c2cc(/C=C3\C(=O)Nc4cc(Cl)ccc43)[nH]n2)cc(OC)c1OC,7.07% (active)
2,CCCCCCc1cc(N=Nc2ccc(S(=O)(=O)Nc3cc(C)nc(C)n3)cc2)c(O)cc1O,103%
3,N#CC1=C(Nc2ccccc2Cl)SC(c2ccccc2O)NC1=O (stereo not drawn),121%
4,COc1cc(-c2nc(Nc3nc4ccccc4s3)[nH]c(=O)c2C#N)cc(OC)c1O,100%
5,CCCCCCCCCCCCCCCCCCOCC(COCCOCC[N+]1(CCCCCC(=O)[O-])CCCC1)Oc1ncccn1 (stereo not drawn),-17.2% (active)
6,COc1ccc(C2=NN(C(=O)c3ccc(S(C)(=O)=O)cc3)C(c3ccc(OC)c(OC)c3)C2)c(OC)c1 (stereo not drawn),111%
7,COc1ccccc1CNCCCN1C(=O)c2ccc3c4c(ccc(c24)C1=O)C(=O)N(CCCN)C3=O,-87.5% (active)
8,Nc1nc(N)c(NC(=O)CNc2ccc(C(=O)O)cc2)c(N)n1,110%
9,c1ccc(CP(Cc2ccccc2)c2ccccc2)cc1,106%
10,COC(=O)C1(C)Cc2cc(OC(C)=O)c(OC(C)=O)cc2N1 (stereo not drawn),53.7%
11,CC(=O)OCc1cc(-c2nc3ccccc3[nH]c2=O)nn1-c1ccc(Cl)cc1,126%
12,CC(=O)c1nc2ccccc2n1CCN1CCN(C)CC1,2.73% (active)
13,COc1ccc(-c2nn(-c3cccc(NC(=O)Nc4ccc(Cl)c(C(F)(F)F)c4)c3)cc2-c2ccncc2)cc1Cl,-33.3% (active)
14,COc1cc(C(=O)/C=C/c2cc(-c3cc(OC)c(OC)c(OC)c3)n[nH]2)cc(OC)c1OC,-88.3% (active)
15,Cc1cccc(NC2=C(C#N)C(=O)NC3(CCCC3)S2)c1,127%
16,O=C1/C(=C\c2ccc(F)cc2)CN(C(=O)c2ccccc2)C/C1=C\c1ccc(F)cc1,50.9%
17,COc1cc(-c2cc(/C=C3\C(=O)Nc4ccccc43)[nH]n2)cc(OC)c1OC,32.3%
18,COc1cc(/C=C\c2cc(OC)c(OC)c(OC)c2)cc(NS(=O)(=O)c2ccc(Cl)cc2)c1OC,-4.81% (active)
19,S=C1SCC(c2ccccc2)S1 (stereo not drawn),111%
20,CCN(CC)Cc1cc(Nc2ccnc3cc(Cl)ccc23)ccc1OC,62.4%

row,Structure (SMILES),growth
1,COC(=O)C(C(C[N+](=O)[O-])c1ccccc1)=P(c1ccccc1)(c1ccccc1)c1ccccc1 (stereo not drawn),106%
2,O=S(=O)(NCCCNc1nccc(-c2c(-c3ccc(F)cc3)nc3sccn23)n1)c1ccc2ccccc2c1,10.1%
3,CC(=O)N1N=C(c2ccc(Cl)cc2)CC1c1sc(Cl)nc1Cl (stereo not drawn),108%
4,O=c1[nH]c2ccc(Cl)cc2c2ccccc12,86.5%
5,COc1ccc(NC2=NC(C)(CO)CS2)cc1 (stereo not drawn),117%
6,N#Cc1ncc(Br)c(NC2CCCCCC2)n1,113%
7,O=C(Nc1cccc(-n2cc(-c3ccncc3)c(-c3cc(O)cc(Cl)c3)n2)c1)Nc1ccc(Cl)c(C(F)(F)F)c1,63.4%
8,Nc1ncn(C2OC(CO)C(O)C2O)c(=O)n1 (stereo not drawn),2.62% (active)
9,O=C(Nc1nc(-c2ccccc2Cl)cs1)c1cc(-c2ccc(Cl)cc2)nc2ccc(Cl)cc12,94.3%
10,Nc1c(C(=O)Nc2cccc(F)c2)sc2nc3c(cc12)C(=O)CCC3,-3.2% (active)
11,COc1ccc(-c2cc(/C=C3\C(=O)Nc4ccc(Cl)cc43)[nH]n2)cc1OC,89.7%
12,O=C1CC[C@@H]2CCCC[C@@H]2C1,108%
13,COc1ccc2c(c1)O/C(=C\c1ccc([N+](=O)[O-])s1)C2=O,-30% (active)
14,Nc1nc(N)c2c(ccc3nccc32)[nH]1,71.4%
15,Nc1cc2c(cc1Cl)-c1ccc([N+](=O)[O-])cc1/C2=N\O,109%
16,COc1cc(-c2cc(/C=C/C(=O)c3ccc4c(c3)OCO4)[nH]n2)cc(OC)c1OC,100%
17,COc1ccc(Cl)cc1C(=O)Nc1nc2ccc(Cl)cc2s1,82.8%
18,Cc1cc2c(C)c3cc(C)c(N)cc3nc2cc1N,1.41% (active)
19,O=c1oc2cc(OS(=O)(=O)c3ccccc3)ccc2c2c1CCCCC2,31.1%
